Measured values published in ChEMBL document CHEMBL3988442, “University of Dundee, Small-Polar-MMV Screening Library” (2021).

The compounds below were run against AMP-activated protein kinase, AMPK (Homo sapiens) (UniProt P54646+O43741+P54619+Q9UGJ0+Q9Y478+Q13131+Q9UGI9) (assay: AMP-dependent Kinase enzyme assay. An in vitro enzyme assay that detects ADP turnover that is directly proportional to AMPK activity. This uses naive AMPK that is activated during the assay with MK-8722). Details: 30 µM.
Format: functional
Parameters: scale not given: direction of the effect not stated beside the values

Row | Compound | Percent Effect
1 | Cc1cc(C)n(C2CN(CCC(=O)NCCc3ccccc3)C2)n1 | 2.98%
2 | CC(C)n1cc(CN(C)C[C@@H]2CCCN3CCCC[C@H]23)cn1 | 3.96%
3 | NCc1cccc(NC(=O)CCN2CCOCC2)c1 | -8.1%
4 | Cc1cc(CNS(C)(=O)=O)ccc1N(C)C | 1.62%
5 | CC(=O)Nc1ccc(Oc2cc(C)nc(C3CCCNC3)c2)cc1 (centres undefined) | -6.11%
6 | Cc1ccccc1S(=O)(=O)N(C)[C@@H]1CC[C@@H](n2ccnc2C)[C@@H]1O | -13.8%
7 | CNC(=O)Cc1ccccc1NC(=O)N[C@H]1c2ccccc2C[C@H]1O | 0.934%
8 | CC(C)(C)Oc1ccc(NCC(=O)NCc2ccco2)cc1 | 9.8%
9 | Cc1ncc(C(=O)NCCOc2ccccc2F)c(C)n1 | -16.7%
10 | CC(C)n1nccc1CN1Cc2nccn2CC1c1ccccc1 (centres undefined) | -2.65%
11 | CC1C(=O)NCCN1CCOc1ccc(C#N)cc1 (centres undefined) | 3.66%
12 | NC(=O)C(NC1CCN(CC2CCCCC2)CC1)c1ccc(F)cc1 (centres undefined) | -4.02%
13 | Cc1cc(C[S+]([O-])Cc2ccccc2F)on1 (centres undefined) | 6.4%
14 | Cc1nn(C)c(C)c1C1CCCN1C(=O)c1cc(C(N)=O)cs1 (centres undefined) | -0.756%
15 | CCN(CC)C1CCN(C(=O)Nc2cc(F)c(OC)c(F)c2)C1 (centres undefined) | -3.29%
16 | COCCC(C)NCc1ccccc1-n1ccnc1 (centres undefined) | -0.71%
17 | CCC(C)Oc1ccc(CNCCNS(C)(=O)=O)cc1Cl (centres undefined) | 5%
18 | CN(C)c1ccc(C(=O)Nc2ccn(CCc3ccncc3)n2)cc1 | 10.3%
19 | O=C(C1CCCN(c2nc3ccccc3cc2CO)C1)N1CCCC1 (centres undefined) | 9.42%
20 | CSCc1noc(-c2ccc(C)c(N3CCNC3=O)c2)n1 | 13.8%

Row | Compound | Percent Effect
21 | CC(C)CCN(C(=O)Nc1cccc(C(=O)N(C)C)c1)C1CC1 | -4.54%
22 | Cc1ccc(N2CCCN(C(=O)CCCn3ccnc3C)CC2)nn1 | -0.453%
23 | Cc1nc(NC(=O)c2c3c(nn2C2CCS(=O)(=O)C2)CCC3)sc1C (centres undefined) | -4%
24 | O=C(c1ccnc(-n2cnnc2)c1)N1CCCC2(CCOC2)C1 (centres undefined) | -4.79%
25 | FC(F)(F)c1ccnc(N2CCCN(Cc3ccccn3)CC2)n1 | -1.31%
26 | Cc1nc2c(c(NCCc3nccs3)n1)CCN(CC1CC1)CC2 | 6.45%
27 | Cc1nccn1[C@@H]1CC[C@@H](N(C)S(=O)(=O)c2ccc(F)cc2)[C@H]1O | 27.2%
28 | CC(C)c1cc(NC(=O)Cn2cnc3ccccc3c2=O)[nH]n1 | 6.52%
29 | CN(C)CC1(O)CCCN(C(=O)CCn2cc(Cl)cn2)C1 (centres undefined) | 4.94%
30 | COc1ccccc1C(C)(C)NC(=O)Nc1ccc(F)c(C(N)=O)c1 | -5.46%
31 | CC1(C)Cc2nc(C(C)(C)C)ncc2C(NC(=O)C2(N)CC2)C1 (centres undefined) | -16.9%
32 | CCN(C)C(=O)c1cccc(S(=O)(=O)NCCc2nc(C)cc(=O)[nH]2)c1 | -5.87%
33 | Cc1nc(CN(C)Cc2csc(-c3cccs3)n2)co1 | 10.3%
34 | COc1nccc(N2CC[C@H](CO)[C@@H](O)C2)c1C#N | -6.05%
35 | CCC(=O)Nc1cccc(OCC(=O)N[C@@H]2C[C@H]3CC[C@@H]2C3)c1 | 3.88%
36 | O=C1CN(C(=O)c2cc3c(F)cc(Br)cc3[nH]2)CCN1 | 8.46%
37 | Cc1nonc1CN1CC[C@@](O)(C2CCC2)[C@H](C)C1 | -1.54%
38 | CC(C)c1nn(C)cc1CNCc1ccnc(N(C)C)c1 | -4.28%
39 | CC(CC(F)(F)F)NCc1ccccc1-n1ccnc1 (centres undefined) | -3.96%
